# Assay outcomes: PubChem, National Center for Advancing Translational Sciences (NCATS)
# miR-21 act – qHTS Assay for Modulators of miRNAs and/orActivators of miR-21. HeLa miR-21 FLuc reporter, luciferase, 48 h. Potency, µM (top dose mostly 38.3 µM), for the others: at the top dose activity change, positive = activation, actives largely listed as activators. 340,000 tested, under 10 active;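 also: % of control where 0% means no effect; miR-21 action dims this reporter so a rising signal means less miR-21 action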
#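 HeLa cells stably expressing CMV-driven firefly luciferase with a downstream miR-21 binding sequence, endogenously expressing miR-21, were treated with titrations (up to about 40uM final) for 48 hours at 37 degree Celsius. Luciferase luminescence was read after lysis.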
# TDP1 cell CPT – qHTS for Inhibitors of human tyrosyl-DNA phosphodiesterase 1 (TDP1): qHTS in cells in presence of CPT. Potency, µM (top dose mostly 46.2 µM), inactives show at the top dose activity change, negative = growth inhibition, usual class: inhibitors. hit rate 12% among 420,000. chicken DT40 Tdp1-/-;hTDP1 cells + 20 nM CPT, ATP luminescence, 48 h. AID 686979, 2013; also: potency is read from the fitted curve at half-maximal effect; % is scaled to controls: 0 for no effect and ±100 for the full control effect; nearly all actives have a fitted effect of over 55% in size
#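 Chicken DT40 Tdp1-/- cells stably complemented with human TDP1 were seeded at 400 cells/well in medium containing 20 nM camptothecin, exposed to pin-transferred compounds, and grown at 37 °C for at least 48 hr. Viability was read as ATP luminescence.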
# DT40 TDP1 no CPT – qHTS for Inhibitors of human tyrosyl-DNA phosphodiesterase 1 (TDP1): qHTS in cells in absence of CPT; AID 686978, 2013; hit rate 15% among 420,000; DT40 Tdp1-/- hTDP1 cells, no CPT, ATP luminescence, 48 h; Potency, µM (highest dose often 46.2 µM), for inactives: at the top dose activity change, negative = growth inhibition, actives largely listed as inhibitors; also: potency is read from the fitted curve at half-maximal effect; % is scaled to controls: 0 for no effect and ±100 for the full control effect; nearly all actives have a fitted effect of over 55% in size
#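 Camptothecin absent (DMSO only). Human TDP1-complemented DT40 knockout cells, 400 cells/well, 37 °C for minimum 48 hr; ATP measured via CellTiter-Glo, 30 min dark incubation, luminescence.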
# uPA generation – qHTS for Inhibitors of Cell Surface uPA Generation; cell surface uPA generation assay, qHTS; Potency, µM (top dose mostly 38.3 µM), for the others: top-dose activity change, negative = inhibition, actives largely listed as inhibitors; hit rate 0.31% among 330,000; active = well fitted inhibition curve with a large enough effect; inconclusive = small, poorly fitted or top-dose-only effect; inactive = no such curve, though single readings can be large or run the other way; tested in mouse RAW 264.7 cells; also: potency is read from the fitted curve at half-maximal effect; % is scaled to controls: 0 for no effect and ±100 for the full control effect; nearly all actives have a fitted effect of over 55% in size
# TDP1 inh – qHTS Assay for Inhibitors of Tyrosyl-DNA Phosphodiesterase (TDP1) | Tyrosyl-DNA phosphodiesterase 1 (Homo sapiens), Q9NUW8 | recombinant TDP1, AlphaScreen DNA substrate cleavage | Potency, µM (doses to about 130 µM), for the others: top-dose activity change, negative = inhibition, actives largely listed as inhibitors | hit rate 0.28% among 350,000 | AID 485290, 2010; also: potency is read from the fitted curve at half-maximal effect; % is scaled to controls: 0 for no effect and ±100 for the full control effect; nearly all actives have a fitted effect of over 40% in size
# Target sequence (Q9NUW8 whole entry, looked up): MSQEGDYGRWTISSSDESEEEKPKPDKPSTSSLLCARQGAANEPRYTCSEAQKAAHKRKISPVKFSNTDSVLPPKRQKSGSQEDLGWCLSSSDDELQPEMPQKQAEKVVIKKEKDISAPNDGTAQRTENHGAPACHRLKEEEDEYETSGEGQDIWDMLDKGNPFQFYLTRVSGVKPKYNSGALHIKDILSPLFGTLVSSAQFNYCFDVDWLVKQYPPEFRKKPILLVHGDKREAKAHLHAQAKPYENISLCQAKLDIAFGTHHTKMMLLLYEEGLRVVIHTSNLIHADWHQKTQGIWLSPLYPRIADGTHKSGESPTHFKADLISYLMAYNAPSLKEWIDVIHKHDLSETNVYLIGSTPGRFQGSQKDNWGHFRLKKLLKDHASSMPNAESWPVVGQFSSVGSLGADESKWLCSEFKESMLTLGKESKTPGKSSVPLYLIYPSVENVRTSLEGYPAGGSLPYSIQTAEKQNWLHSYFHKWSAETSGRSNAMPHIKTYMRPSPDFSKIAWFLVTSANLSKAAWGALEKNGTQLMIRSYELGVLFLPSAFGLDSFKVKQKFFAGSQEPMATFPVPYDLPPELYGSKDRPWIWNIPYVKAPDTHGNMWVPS
#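 Enzyme-compound mixtures sat 15 min at room temperature, followed by a 5 min reaction with 15 nM final substrate and 10 min with AlphaScreen beads. Recombinant human Tdp1 was used at 1 nM final.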
# Numbers without * were called inactive; ? = inconclusive; · = no result given; [ ] = another dose, or the depositor's remark. Hits are enriched below; roughly 16% of the tested compounds scored in any of these assays. Unless noted, calls follow the shape of the dose curve; as a rule, active = well fitted curve in the direction sought with a large enough effect; inconclusive = small, poorly fitted or top-dose-only effect, or another doubt; inactive = no such curve, though single readings can be large; an effect the other way counts as inactive or inconclusive.
SMILES,miR-21 act,TDP1 cell CPT,DT40 TDP1 no CPT,uPA generation,TDP1 inh
Cc1ccc(C(=O)N/C(=C\c2ccc(-c3ccccc3[N+](=O)[O-])o2)C(=O)NCCCN2CCOCC2)cc1,12.4%,20.6µM*,?,-12.5%,5.2%
CCOC(=O)C(NC(=O)c1ccccc1)=C(C)C,0.0%,-15.4%,-14.8%,-2.7%,1.0%
CC(=O)N1CCN(C(=O)CN2C(=O)NC(C)(c3ccc4ccccc4c3)C2=O)CC1 (centres undefined),·,-17.5%,?,2.5%,0.5%
Cc1cccc(NC(=O)COc2cccc3c2CCN(C)C3=O)c1C,11.7%,?,?,-15.4%,8.9%
COc1ccc2cc(/C=C3\SC(=S)NC3=O)c(N3CCOCC3)nc2c1,-5.4%,?,11.6µM*,-9.1%,5.5%
Cc1cc(O)c(CN2CCN(S(=O)(=O)c3cccs3)CC2)cc1C(C)C,·,23.1µM*,?,3.0%,0.2%
O=C(O)C1CCCCC1C(=O)NCc1ccncc1 (centres undefined),-8.7%,-1.4%,-17.4%,-1.1%,-2.6%
NC(=S)Nc1nc2ccccc2s1,-39.9%,2.59µM*,4.11µM*,-1.5%,6.1%
O=C(CCNC(=O)c1ccco1)NCCc1ccc(Cl)cc1,-13.9%,-23.5%,-10.3%,5.5%,2.3%
CCC(C)c1ccc(NC(=S)Nc2ccc(OC)cc2)cc1 (centres undefined),-12.4%,23.1µM*,16.4µM*,-1.8%,0.6%
C=CCn1c(SCC(=O)Nc2nc3ccccc3s2)nc(O)c(CC)c1=O,-27.6%,1.0%,-14.9%,-2.9%,·
CCOC(=O)C1=C(N)Oc2cc(O)ccc2C1c1ccccc1 (centres undefined),15.9%,?,?,-28.8%,·
CN1CCN(C(=O)c2ccc3c(=O)n(Cc4ccc(Cl)cc4)c(=S)[nH]c3c2)CC1,-5.0%,20.6µM*,?,·,2.0%
COc1ccc(NC(=S)N2CCC(NC(=O)c3ccc(OC)cc3)CC2)cc1,3.7%,-25.9%,-29.4%,1.0%,12.7%
COc1ccc(OC)c(N(CC(=O)Nc2ccc3c(c2)OCO3)S(=O)(=O)c2ccccc2)c1,16.5%,25.9µM*,?,2.9%,0.0%
CN[C@H]1[C@@H](O[C@@H]2[C@H](O[C@@H]3[C@@H](O)[C@@H](O)[C@@H](N=C(N)N)[C@@H](O)[C@@H]3N=C(N)N)O[C@H](C)[C@@]2(O)C=O)O[C@@H](CO)[C@@H](O)[C@H]1O,·,·,·,·,4.6%[21 µM]
CC(C)Oc1ccc(F)cc1-c1cc(C(=O)NCc2ccc(F)cc2)[nH]n1,·,25.9µM*,?,·,·
CCOc1ccc(NC(=S)N2CCC(NC(=O)c3ccccc3C)CC2)cc1,1.7%,-1.4%,-16.2%,-1.7%,11.2%
CC1=CC(C)(C)N2C(=O)C(=Nc3ccc(O)cc3)c3cccc1c32,29.2%,4.11µM*,3.26µM*,-6.0%,7.1%
CCOC(=O)C1CCN(C(=O)CSc2nc(N)cc(=O)[nH]2)CC1,1.6%,3.3%,?,1.5%,·
COC(=O)/C=C1\N/C(=N/c2nc(C)c3cc(OC)ccc3n2)NC1=O,2.0%,11.6µM*,9.2µM*,-4.7%,·
Cc1ccc(S(=O)(=O)Nc2ccc3cc([N+](=O)[O-])ccc3c2[N+](=O)[O-])cc1,·,?,23.1µM*,-1.8%,·
O=C(Nc1nc(-c2ccc(Cl)cc2)cs1)c1cccnc1,-7.3%,?,18.4µM*,3.8%,0.0%
COc1ccc(CN2C(=O)NC3(CCCCCC3)C2=O)cc1F,-10.9%,16.4µM*,14.6µM*,12.7%,5.8%
C=CCn1c(SCc2cc(C(C)=O)ccc2OCC)nc2ccccc2c1=O,?,1.64µM*,0.82µM*,-8.5%,-2.4%
SMILES,miR-21 act,TDP1 cell CPT,DT40 TDP1 no CPT,uPA generation,TDP1 inh
COc1cc(/C=C2\C(=O)N(C)C(=S)N2C)ccc1O,-5.7%,-20.2%,-22.6%,-2.9%,2.6%
CN(Cc1ccccc1)Cc1nc2scc(-c3ccccc3)c2c(=O)[nH]1,-2.4%,13µM*,?,-0.7%,3.6%
c1ccc(CNn2nnc3ccccc32)cc1,·,-24.1%,?,·,·
CN(C)S(=O)(=O)c1ccc(C(=O)Nc2ccccc2C(=O)NCCCN2CCOCC2)cc1,·,-12.9%,-2.0%,-3.0%,0.7%
CSCCC(NC(=O)c1ccc(Cl)c([N+](=O)[O-])c1)C(=O)N1CCN(C/C=C/c2ccccc2)CC1 (centres undefined),·,18.4µM*,?,?,-2.4%[0.505 µM]
Cc1cc(C)n(C(C[N+](=O)[O-])c2ccc(Cl)cc2)n1 (centres undefined),7.8%,2.31µM*,2.31µM*,-0.7%,4.9%
Cc1c(C(=O)NCC(C)(C)CN(C)C)cnn1-c1nccc(-c2ccccc2F)n1,·,8.6%,-2.6%,·,·
COC(=O)C(CC(=O)c1ccc(Br)cc1)n1ccnc1 (centres undefined),27.5%,1.41µM*,1.26µM*,·,8.2%
COc1ccc(C(=O)N/C(=C\c2cccc([N+](=O)[O-])c2)C(=O)Nc2cccc(C(=O)O)c2)cc1,-0.3%,13.2%,-1.4%,4.3%,0.0%
CCN(CC)c1cc(C)c2cc(NC(=O)/C=C/c3cc(OC)c(OC)c(OC)c3)ccc2n1,15.2%,6.51µM*,7.31µM*,·,5.9%
NCCCC[C@H]1CNC(=S)N1CCCCC1CCCCC1,-0.7%,9.2µM*,7.31µM*,-7.4%,6.4%
Nc1nc2ccccc2n1CCOc1ccc(Cl)cc1,-0.2%,?,?,0.8%,·
Cc1cccc(-n2ccnc2SCC(=O)Nc2ccccc2C(F)(F)F)c1,-3.9%,?,?,·,9.9%
CCCS(=O)(=O)NC(=O)C1(C)CCN(C(=O)c2snnc2C)C1 (centres undefined),·,-1.5%,-0.8%,·,·
O=C(Nc1ccnc(-c2cccnc2)n1)c1cccc(Cl)c1Cl,-3.7%,20.6µM*,23.1µM*,-7.5%,3.2%
Brc1ccc(Nc2c3c(nc4nncn24)CCC3)cc1,2.4%,?,18.4µM*,·,7.0%
O=c1[nH]c(/C(Cl)=C/c2cccc(F)c2)nc2cc(C(F)(F)F)ccc12,0.1%,?,23.1µM*,4.1%,3.5%
O=C1CCCN1c1ccc(S(=O)(=O)NCCOc2ccccc2)cc1,-0.8%,?,11.2µM*,-4.1%,1.1%
CC1=C(C(=O)OCc2ccc3c(c2)OCO3)C(c2ccc(F)cc2)NC(=O)N1 (centres undefined),?,4.11µM*,4.11µM*,-34.2%,5.1%
CC(C)COC(=O)/C(C#N)=C/c1cn(Cc2ccccc2)c2ccccc12,1.3%,-19.8%,-18.1%,-0.1%,2.8%
CCc1ccc(C(=O)Nc2ccc(OC)c(S(=O)(=O)N3CCCCC3)c2)cc1,·,?,?,-13.2%,0.7%
CCOc1cccc2sc(=NC(=O)c3ccco3)n(CC(=O)OC)c12,19.7%,?,14.6µM*,-1.0%,0.0%
CN(Cc1ccccc1)C(=O)CC(=O)N(C)Cc1ccccc1,-21.5%,-1.8%,-24.9%,-0.7%,-2.5%
